Experimental data taken from PubChem BioAssay (NCATS).
Several values for one entry are separate records, joined by “and”; a condition that tells them apart may be missing. Equal values may be shown once. Records with an inconclusive call do not appear. Where a call stands in place of a potency, no number is given. Activity calls are given as the source filed them. Calls follow the shape of the dose curve; as a rule, active = well fitted cell-killing curve with a large enough effect; inconclusive = small, poorly fitted or top-dose-only effect, or effect the other way; inactive = no such curve, though single readings can be large or run the other way.
Potency is read from the fitted curve at half-maximal effect.

Experiment: qHTS of pediatric cancer cell lines to identify multiple opportunities for drug repurposing: Confirmatory screen for Saos-2 cells (AID 1347127); also: nearly all actives have a fitted effect of over 60% in size
Conditions: Saos-2 osteosarcoma cell viability; series mostly up to 45.9 µM
Source text: Drug repurposing or repositioning has been offered as a strategy for drug development in oncology programs. This approach has special potential for childhood cancers and other rare or orphan diseases, where the expected return on new drug development has been a disincentive to pharmaceuticals.
In this project we exploit the poly-pharmacology of drugs to discover new indications via phenotypic screening of a panel of 19 well-characterized cell lines derived from solid tumors seen in children and adolescents. The goal is to identify approved drugs with previously unrecognized anticancer properties that has the potential to reveal new mechanisms and biological processes involved in carcinogenesis or drug resistance. We employed a titration-based paradigm (quantitative high-throughput screening or qHTS), where all compounds were tested at multiple concentrations for their effect on cell viability. Concentration-response curves (CRCs) were derived directly from the primary screen, and both potency and efficacy values were used to identify compounds with robust bioactivity profiles. We screened the NIH Chemical Genomics Center (NCGC) Pharmaceutical Collection (NPC) and Mechanism Interrogation Plate (MIPE) small molecule collections of approved and investigational compounds against these cell lines; and measured metabolically active cells after 48 hours of compound treatment as a proxy for cell viability.
Assay Submitter: Nathalia J. Martinez, National Center for Advancing Translational Sciences, National Institutes of Health, Rockville, MD, USA; email: natalia.martinez@nih.gov
[1] Shen, M et al. Quantitative high-throughput phenotypic screening of pediatric cancer cell lines identifies multiple opportunities for drug repurposing. Oncotarget 2017 Dec 19;9(4):4758-4772. PMID 29435139.
The cells were obtained from University of North Carolina (UNC), Pediatric Preclinical Testing Program (PPT), and Coriell Institute (CI).
qHTS cell viability assay:
Cells were assayed in growth media at a density of 500-1,000 cells/well. Five microliters of cells were dispensed into 1,536-well, white, solid-bottom, TC-treated plates (Greiner Bio One) using a multidrop dispenser and incubated at 37 degrees C, 5% CO2, under a humidified atmosphere for 5 hours. Twenty-three nanoliters of compounds and controls (neutral control DMSO or positive control bortezomib at final concentration of 2.3 µM) were subsequently transferred by Kalypsys pintool. For primary screens, the MIPE collection was tested at 11-point dilutions (final concentrations range from 0.78 nM to 46 µM) and the NPC collection at 8-point dilutions (final concentrations range from 0.59 nM to 46 µM). Compounds tested in follow-up screens were assayed at 11-point dilutions. Cells were incubated for 48 hours, followed by addition of 3 µL of CellTiter-Glo (Promega). After a 15 min incubation at room temperature, samples were analyzed for luminescence intensity using a ViewLux High-throughput CCD imager equipped with clear filters.
With CC(=NNC(=S)N1CCC1)c1ccccn1 the Potency was “inactive”. In the case of COc1cccc(-c2cc(=O)c3ccccc3o2)c1N, the Potency is reported as “inactive”. For CC[C@]1(O)C[C@@H]2CN(CCc3c([nH]c4ccccc34)[C@@](C(=O)OC)(c3cc4c(cc3OC)N(C=O)[C@@H]3C45CCN4CC=C[C@](CC)([C@H]45)[C@@H](OC(C)=O)[C@]3(O)C(=O)OC)C2)C1 (some centres undefined), the Potency was “inactive”. With CC[C@]1(O)C[C@@H]2CN(CCc3c([nH]c4ccccc34)[C@@](C(=O)OC)(c3cc4c(cc3OC)N(C)[C@H]3[C@@](O)(C(=O)OC)[C@H](OC(C)=O)[C@]5(CC)C=CCN6CC[C@]43[C@@H]65)C2)C1 the Potency was 657 nM (active) and 1.17 µM (active). With CC1(C)CCC[C@@]2(C)[C@@H]1CC[C@@]1(C)OC(=O)C[C@H]21 the Potency was “inactive”. With O=c1cc(-c2ccc(O)cc2)oc2cc(O)cc(O)c12 the Potency was “inactive”. With CC(=O)Oc1cc2c(s1)CCN(C(C(=O)C1CC1)c1ccccc1F)C2 (centres undefined) the Potency was “inactive”. In the case of O=C(O)c1ccc(-c2cc3cccnc3c(-c3ccc4nonc4c3)n2)cc1, the Potency is reported as 5.22 µM (active). With O=C(Nc1cccc(Br)c1)c1cccc(S(=O)(=O)N2CCCCCC2)c1 the Potency was “inactive”. For O=C1c2ccccc2-[n+]2ccc3c([nH]c4ccccc43)c21, the Potency was 0.928 µM (active). With N[C@@]1(C(=O)O)CS(=O)(=O)[C@H]2[C@H](C(=O)O)[C@H]21 the Potency was 1.31 µM (active). For OC[C@H]1O[C@@H](n2cnc3c2NC=NC[C@@H]3O)C[C@H]1O, the Potency was “inactive”. In the case of Oc1ccc(C2CCN(c3ccnc4ccccc34)CC2)cc1O, the Potency is reported as “inactive”. With CC1(C)CCC2=C(O1)c1ccccc1C(=O)C2=O the Potency was 10.4 µM (active). For CO[C@H]1C(=O)[C@]2(C)[C@@H](OC)C[C@H]3OC[C@@]3(OC(C)=O)[C@H]2[C@H](OC(=O)c2ccccc2)[C@]2(O)C[C@H](OC(=O)[C@H](O)[C@@H](NC(=O)OC(C)(C)C)c3ccccc3)C(C)=C1C2(C)C, the Potency was 0.0147 µM (active). With CC(=O)Nc1ccc([C@H](C)C(=O)Nc2ncc(C(C)C)s2)cc1 the Potency was 5.22 µM (active). For O=C(NCc1ccncc1)C12C[C@H]3C[C@@H](C1)CC(c1ccc(Cl)cc1)(C3)C2, the Potency was 16.5 µM (active). For COc1cc(N2CCC(N3CCN(C)CC3)CC2)ccc1Nc1ncc(Cl)c(Nc2ccccc2S(=O)(=O)C(C)C)n1, the Potency was 1.85 µM (active). With CC(C)n1nc(-c2ccc3oc(N)nc3c2)c2c(N)ncnc21 the Potency was 0.233 µM (active). With NC1=N[C@@]2(c3cc(NC(=O)c4ccc(F)cn4)ccc3F)COC[C@@H]2CS1 the Potency was “inactive”. In the case of O=C1NC(=O)C(=Cc2ccc3c(c2)OC(F)(F)O3)S1, the Potency is reported as “inactive”. With C=C1C(=O)[C@@]23C(CC[C@@H]1[C@H]2O)[C@@]12CO[C@]3(O)[C@@H](O)[C@@H]1C(C)(C)CC[C@@H]2O (some centres undefined) the Potency was 10.4 µM (active). With CC1(C)S[C@H]2[C@H](NC(=O)[C@@H](N)c3ccc(O)cc3)C(=O)N2[C@@H]1C(=O)O the Potency was “inactive”. For CN(C)C1CCN(C(=O)c2ccc(NC(=O)Nc3nc(N4CCOCC4)nc(N4CCOCC4)n3)cc2)CC1, the Potency was 0.329 µM (active). In the case of O=c1[nH]cnc2c1ncn2[C@H]1CC[C@@H](CO)O1, the Potency is reported as “inactive”. In the case of CC(=O)O[C@]1(C(C)=O)CC[C@@H]2[C@@H]3C[C@H](C)C4=CC(=O)CC[C@]4(C)[C@H]3CC[C@@]21C, the Potency is reported as “inactive”. With O=C1C(Cl)=C(NCCN2CCOCC2)C(=O)c2ncccc21 the Potency was 1.17 µM (active). With CC(C)(C(=O)NCC(F)(F)C(F)(F)F)C(=O)N[C@@H]1C(=O)Nc2ccccc2-c2ccccc21 the Potency was “inactive”. In the case of CO[C@H]1C=CC=C(C)C(=O)NC2=CC(=O)C(NCCN(C)C)=C(C[C@@H](C)C[C@H](OC)[C@@H](O)[C@@H](C)C=C(C)[C@@H]1OC(N)=O)C2=O, the Potency is reported as “inactive”. With CCCCCCCCCCCC1=C(O)C(=O)C=C(O)C1=O the Potency was “inactive”. With NS(=O)(=O)c1cccc2c1C(=O)c1cccc(O)c1C2=O the Potency was 0.928 µM (active). With COc1ccc(-c2coc3cc(O)cc(O)c3c2=O)cc1 the Potency was “inactive”. For COc1ccc2c(Oc3ccc(NC(=O)c4c(C)n(CC(C)(C)O)n(-c5ccccc5)c4=O)cc3F)ccnc2c1, the Potency was “inactive”. For CCc1ccc(OCc2ccccc2C(=O)Nc2ccc3nc(C)cc(N)c3c2)cc1, the Potency was 9.27 µM (active). In the case of CC1(C)O[C@H]2C[C@@H]3[C@H]4CCC5=CC(=O)C=C[C@]5(C)[C@@]4(F)[C@@H](O)C[C@]3(C)[C@]2(C(=O)CO)O1, the Potency is reported as “inactive”. With O=C(O)CCC1CCC(c2cc(F)ccc2F)(S(=O)(=O)c2ccc(Cl)cc2)CC1 (centres undefined) the Potency was “inactive”. For Nc1ncnc2c1ncn2[C@@H]1O[C@@H](CO)[C@H](O)[C@H]1O, the Potency was “inactive”. For COc1ncc(-c2ccc3nccc(-c4ccnnc4)c3c2)cc1NS(=O)(=O)c1ccc(F)cc1F, the Potency was 0.0465 µM (active). In the case of O=C(O)c1ccc(-c2c[nH]c3ncc(-c4ccccc4)cc23)cc1C1CCCC1, the Potency is reported as “inactive”.
